In PubChem BioAssay (NCATS):
Records with an inconclusive call do not appear. The source made the active and inactive calls. The call rests on the fitted dose curve; in most records, active means well fitted curve in the direction sought with a large enough effect; inconclusive means small, poorly fitted or top-dose-only effect, or another doubt; inactive means no such curve, though single readings can be large; an effect the other way counts as inactive or inconclusive.

Columns and labels:
[1] = qHTS of pediatric cancer cell lines to identify multiple opportunities for drug repurposing: Confirmatory screen for U-2 OS cells (AID 1347122); further: nearly all actives have a fitted effect of over 65% in size; further: potency means the concentration at half of the fitted maximal effect
Method in brief: (§1)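 Cells (500-1,000/well) in growth media were settled 5 h at 37 degrees C, then given compounds for 48 h. Viability was read as CellTiter-Glo luminescence. Primary runs used MIPE at 11 points (0.78 nM-46 µM) and NPC at 8 points (0.59 nM-46 µM); follow-ups used 11 points.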

[2] = qHTS of pediatric cancer cell lines to identify multiple opportunities for drug repurposing: Confirmatory screen for Rh41 cells (AID 1347123);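 further: 48 h compound exposure; nearly all actives have a fitted effect of over 60% in size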; further: potency means the concentration at half of the fitted maximal effect
Method in brief: as §1

[3] = qHTS of pediatric cancer cell lines to identify multiple opportunities for drug repurposing: Confirmatory screen for Rh18 cells (AID 1347125); further: nearly all actives have a fitted effect of over 55% in size; further: potency means the concentration at half of the fitted maximal effect
Method in brief: as §1

[4] = qHTS of pediatric cancer cell lines to identify multiple opportunities for drug repurposing: Confirmatory screen for Rh30 cells (AID 1347126); further: nearly all actives have a fitted effect of over 55% in size; further: potency means the concentration at half of the fitted maximal effect
Method in brief: as §1

[5] = qHTS of pediatric cancer cell lines to identify multiple opportunities for drug repurposing: Confirmatory screen for OHS-50 cells (AID 1347128);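 further: compound exposure lasted 48 h at 37 degrees C; nearly all actives have a fitted effect of over 55% in size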; further: potency means the concentration at half of the fitted maximal effect
Method in brief: as §1

[6] = qHTS of pediatric cancer cell lines to identify multiple opportunities for drug repurposing: Confirmatory screen for SK-N-SH cells (AID 1347129);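 further: cells exposed to compound for 48 h before viability read; nearly all actives have a fitted effect of over 60% in size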; further: potency means the concentration at half of the fitted maximal effect
Method in brief: as §1

[7] = test system: Zika virus NS2B-NS3 protease; assay: Primary screen GU AMC qHTS for Zika virus inhibitors (AID 1347154); further: nearly all actives have a fitted effect of over 70% in size; further: potency means the concentration at half of the fitted maximal effect
Method in brief: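 Unlinked Zika NS2B hydrophilic domain/NS3 protease domain noncovalent complex (25 nM final) in 10 mM Tris-HCl pH 8.0, 0.01% Tween 20, with AMC peptide substrate. Fluorescence (ex 340, em 450 nm) change over 15 min, room temperature; percent inhibition fitted to 4-parameter Hill equation.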

[8] = qHTS of pediatric cancer cell lines to identify multiple opportunities for drug repurposing: Confirmatory screen for RD cells (AID 1347124);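 further: cells exposed to compound for 48 h before viability readout; nearly all actives have a fitted effect of over 65% in size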; further: potency means the concentration at half of the fitted maximal effect
Method in brief: as §1

[9] = qHTS of pediatric cancer cell lines to identify multiple opportunities for drug repurposing: Confirmatory screen for Saos-2 cells (AID 1347127); further: nearly all actives have a fitted effect of over 60% in size; further: potency means the concentration at half of the fitted maximal effect
Method in brief: as §1

Furin (Homo sapiens) = Furin (Homo sapiens) (UniProt P09958); assay: Furin counterscreen qHTS for Zika virus inhibitors (AID 1347149);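 further: purified recombinant full-length human furin enzyme at 5 nM; fluorescence gain from furin cutting a BOC-RVRR-AMC peptide substrate over 15 min; top concentration of the series differs between compounds; nearly all actives have a fitted effect of over 70% in size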
Method in brief: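 Counterscreen measures cleavage of 2 microM BOC-RVRR-AMC, below its ~15 microM Km, by 5 nM full-length human furin at pH 7.0 after a 15-min compound preincubation. Inhibition derives from the 15-min fluorescence increase at 37C.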

[10] = test system: Zika virus NS2B-NS3 protease (linked construct); assay: Confirmatory screen NINDS AMC qHTS for Zika virus inhibitors (AID 1347152); further: nearly all actives have a fitted effect of over 70% in size; further: potency means the concentration at half of the fitted maximal effect
Method in brief: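 Linked NS2B-NS3 1 nM, Tris pH 8.0/0.01% Tween 20; cpd 15 min RT dark; + Nle-KRR-AMC 10 µM (Km 18.3 µM); read 0 and 15 min, 340/450 nm; %inh vs controls, 4-param Hill.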

[11] = Confirmatory screen NINDS Rhodamine qHTS for Zika virus inhibitors (AID 1347161);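 further: purified Zika NS2B-NS3 protease with linked NS2B cofactor domain and Rhodamine110 peptide substrate; series mostly up to about 110 µM; nearly all actives have a fitted effect of over 60% in size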
Method in brief: (§2)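 Enzyme (25 nM, linked NS2B-NS3) was preincubated 15 min with compound in 10 mM Tris-HCl pH 8.0, 0.01% Tween 20. Rhodamine110 substrate (1.5 microM) was then added and fluorescence read at start and after 15 min.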

[12] = test system: Zika virus NS2B-NS3 protease (unlinked complex); assay: Confirmatory screen GU AMC qHTS for Zika virus inhibitors (AID 1347153); further: nearly all actives have a fitted effect of over 70% in size
Method in brief: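 Fluorescence change (ex 340/em 450 nm) over 15 min, ~20% substrate conversion, normalized to no-inhibitor and no-enzyme controls, then Hill-fitted. Unlinked protease at 25 nM; AMC peptide 10 µM.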

[13] = test system: Zika virus NS2B-NS3 protease (unlinked complex); assay: Primary screen GU Rhodamine qHTS for Zika virus inhibitors: Unlinked NS2B-NS3 protease assay (AID 1347159); further: nearly all actives have a fitted effect of over 60% in size; further: potency means the concentration at half of the fitted maximal effect
Method in brief: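 Enzyme 25 nM in Tris-HCl pH 8.0 + 0.01% Tween 20; compounds up to 114 microM, 15 min RT dark; + Rhod110 substrate 1.5 microM; read t0 and 15 min; delta fluorescence → % inhibition → 4-parameter Hill fit.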

[14] = test system: Zika virus NS2B-NS3 protease (linked construct); assay: Primary screen NINDS Rhodamine qHTS for Zika virus inhibitors (AID 1347160); further: nearly all actives have a fitted effect of over 55% in size
Method in brief: as §2

Measured: Potency

Sequence of Furin (Homo sapiens) (P09958 whole entry, looked up): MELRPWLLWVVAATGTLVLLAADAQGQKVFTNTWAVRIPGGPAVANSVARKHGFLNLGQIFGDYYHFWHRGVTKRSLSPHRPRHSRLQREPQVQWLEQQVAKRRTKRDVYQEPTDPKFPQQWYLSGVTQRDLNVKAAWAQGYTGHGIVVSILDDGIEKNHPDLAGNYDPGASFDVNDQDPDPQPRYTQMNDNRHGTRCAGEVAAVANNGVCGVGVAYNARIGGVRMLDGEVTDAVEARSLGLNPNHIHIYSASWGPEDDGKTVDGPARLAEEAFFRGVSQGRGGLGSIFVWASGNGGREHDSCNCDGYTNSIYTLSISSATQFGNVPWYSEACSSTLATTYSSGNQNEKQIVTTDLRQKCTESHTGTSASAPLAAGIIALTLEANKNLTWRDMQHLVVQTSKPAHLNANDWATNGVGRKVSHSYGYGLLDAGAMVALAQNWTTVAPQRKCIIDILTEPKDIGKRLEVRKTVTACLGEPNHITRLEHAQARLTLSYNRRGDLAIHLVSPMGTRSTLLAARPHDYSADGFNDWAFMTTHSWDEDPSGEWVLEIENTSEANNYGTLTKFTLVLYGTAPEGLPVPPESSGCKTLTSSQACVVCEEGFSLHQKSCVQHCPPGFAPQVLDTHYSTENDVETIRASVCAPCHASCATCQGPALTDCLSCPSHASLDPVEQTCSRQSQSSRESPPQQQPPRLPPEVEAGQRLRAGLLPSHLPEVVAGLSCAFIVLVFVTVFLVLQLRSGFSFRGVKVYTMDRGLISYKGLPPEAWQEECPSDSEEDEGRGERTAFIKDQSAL

CO[C@@H]1[C@@H](O)[C@H](O)[C@@H](n2c3c(Cl)cccc3c3c4c(c5c6cccc(Cl)c6[nH]c5c32)C(=O)NC4=O)O[C@@H]1CO
inactive: [4] | [7]
active: [1] 4.14 µM | [2] 5.85 µM | [3] 6.57 µM | [5] 2.61 µM | [6] 2.64 µM

COC[C@H](NC(=O)c1cnc(C)s1)C(=O)N[C@@H](COC)C(=O)N[C@@H](Cc1ccccc1)C(=O)[C@@]1(C)CO1
active: [1] 0.329 µM | [2] 0.0465 µM | [8] 0.0827 µM | [3] 0.208 µM | [4] 0.737 µM
inactive: [7]

Cc1[nH]c(C=C2C(=O)Nc3ccccc32)c(C)c1CCC(=O)O
inactive: [1] | [2] | [8] | [3] | [9] | [5] | [6] | [7]

CN[C@@H]1C[C@H]2O[C@@](C)([C@H]1OC)n1c3ccccc3c3c4c(c5c6ccccc6n2c5c31)C(=O)N[C@H]4O
inactive: Furin (Homo sapiens) | [11]
active: [1] 0.369 µM | [2] 1.04 µM | [3] 1.47 µM | [9] 0.585 µM | [5] 0.585 µM | [6] 0.332 µM | [10] 19.2 µM | [7] 21.5 µM

CCc1cnn2c(NCc3ccc[n+]([O-])c3)cc(N3CCCC[C@@H]3CCO)nc12
inactive: [1] | [2] | [8] | [9] | [6] | [7]

NS(=O)(=O)OC[C@@H]1C[C@@H](n2ccc3c(N[C@H]4CCc5ccccc54)ncnc32)C[C@H]1O
inactive: [1] | [8] | [3] | [4] | [9] | [5]

CC(C=CC1=C(C)CCCC1(C)C)=CC=CC(C)=CC(=O)Nc1ccc(O)cc1
active: [1] 12 µM | [2] 5.37 µM | [3] 42.7 µM | [9] 38 µM | [5] 42.7 µM | [6] 38.2 µM

COc1ccc(C(C)=O)c(O)c1
inactive: [1] | [2] | [8] | [3] | [4] | [5] | [6] | [7]

CNC(=O)c1cccc(-c2ccc3c(N4CCOC[C@H]4C)nc(N4CCOC[C@H]4C)nc3n2)c1
active: [1] 0.261 µM | [2] 0.585 µM | [5] 6.57 µM | [6] 2.64 µM | [7] 24.1 µM
inactive: Furin (Homo sapiens) | [10] | [12] | [11]

COc1cc2c(cc1OC)[C@@H]1C(=O)c3ccc4c(c3O[C@@H]1CO2)C=CC(C)(C)O4
active: [1] 0.329 µM | [2] 13.1 µM | [4] 1.85 µM | [9] 3.69 µM
inactive: [5]

Cc1nc(NC(=O)N2CCC[C@@H]2C(N)=O)sc1-c1ccnc(C(C)(C)C(F)(F)F)c1
active: [1] 14.7 µM | [2] 2.61 µM | [3] 2.93 µM | [4] 5.22 µM | [9] 5.85 µM | [6] 11.8 µM
inactive: [7]

CCCCC(=O)O[C@]1(C(=O)CO)[C@@H](C)C[C@H]2[C@@H]3CCC4=CC(=O)C=C[C@]4(C)[C@@]3(F)[C@@H](O)C[C@@]21C
inactive: [1] | [2] | [8] | [3] | [9] | [5] | [6] | [7]

Cn1cnc(=N)c2[nH]cnc21
inactive: [3] | [9] | [5] | [6] | [7]

COc1cc([C@@H]2c3cc4c(cc3[C@H](O)[C@H]3COC(=O)[C@@H]23)OCO4)cc(OC)c1OC
inactive: [3] | [4] | [7]
active: [1] 1.85 µM | [8] 0.928 µM | [9] 0.522 µM

CC(C)NC[C@@H](C(=O)N1CCN(c2ncnc3c2[C@H](C)C[C@H]3O)CC1)c1ccc(Cl)cc1
active: [2] 0.737 µM | [4] 8.27 µM | [9] 6.57 µM | [6] 16.6 µM
inactive: [7]

CCOC(=O)N1CCN([N+]([O-])=NOc2ccc([N+](=O)[O-])cc2C#N)CC1
active: [2] 18.5 µM
inactive: [7]

C=CC(=O)Nc1ccc2ncnc(Nc3ccc(OCc4cccc(F)c4)c(Cl)c3)c2c1
active: [2] 0.465 µM | [8] 1.47 µM | [3] 16.5 µM | [9] 7.37 µM | [5] 6.57 µM | [6] 16.6 µM | [13] 44.7 µM

CC(=O)N1CCN(c2ccc(OCc3nn(C)c(C)c3-c3cccc4c(CCCOc5cccc6ccccc56)c(C(=O)O)n(Cc5cccnc5)c34)cc2)CC1
inactive: [1] | [8] | [3] | [4] | [5] | [6]

O=C(Nc1cc2cc[nH]c2cn1)c1ccccc1
active: [3] 8.27 µM | [5] 10.4 µM | [6] 10.5 µM
inactive: [1] | [7] | [13] | [14]
